# Assay results published in article PMC7862700, “An all-to-all approach to the identification of sequence-specific readers for epigenetic DNA modifications on cytosine”.
# Experiments:
# Test in all cases: DAPPL (digital affinity profiling via proximity ligation, sequencing); 10 mM Tris-HCl pH 7.5, 50 mM NaCl, 1 mM DTT, 4% glycerol, room temperature, 30 min; GST-TFs on glutathione beads, 16-mer random dsDNA library, 0.1% formaldehyde crosslink after washing; high values mean tight binding
# Conditions in all cases: protein: recombinant; tags: N-terminal GST; dsDNA, one strand shown
# FLI1 = biological target: T1, FLI1 (Homo sapiens, UniProt Q01543 1-452)
# T1 sequence: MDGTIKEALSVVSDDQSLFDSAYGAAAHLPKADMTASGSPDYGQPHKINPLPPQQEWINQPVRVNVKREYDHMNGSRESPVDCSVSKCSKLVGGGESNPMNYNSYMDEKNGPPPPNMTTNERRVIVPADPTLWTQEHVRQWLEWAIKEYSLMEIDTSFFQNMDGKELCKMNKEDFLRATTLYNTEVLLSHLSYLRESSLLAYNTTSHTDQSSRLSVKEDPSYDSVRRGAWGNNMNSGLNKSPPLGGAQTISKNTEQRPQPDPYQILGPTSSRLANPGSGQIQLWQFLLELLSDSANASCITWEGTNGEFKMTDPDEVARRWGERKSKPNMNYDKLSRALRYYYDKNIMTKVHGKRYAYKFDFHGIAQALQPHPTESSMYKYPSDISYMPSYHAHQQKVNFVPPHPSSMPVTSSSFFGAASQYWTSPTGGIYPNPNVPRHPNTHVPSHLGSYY
# In short: (§1)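 Human transcription factors carrying a GST fusion were produced in yeast, bound to glutathione beads, tagged with DNA barcodes and pooled together with a tag-only sample. Each pool was held with 200 nmole of a random double-stranded 16-mer DNA library in Tris/NaCl/DTT/glycerol buffer for 30 min at room temperature, then washed, crosslinked in 0.1% formaldehyde, proximity-ligated with BsaI/T4 ligase (1 h, 37 °C), PCR-amplified and sequenced on an Illumina NextSeq500. Binding signal is the read frequency of each hexamer for a given factor divided by its frequency in the tag-only sample.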
# ELK1 = biological target: T2, ELK1 (Homo sapiens, UniProt P19419 1-428)
# T2 sequence: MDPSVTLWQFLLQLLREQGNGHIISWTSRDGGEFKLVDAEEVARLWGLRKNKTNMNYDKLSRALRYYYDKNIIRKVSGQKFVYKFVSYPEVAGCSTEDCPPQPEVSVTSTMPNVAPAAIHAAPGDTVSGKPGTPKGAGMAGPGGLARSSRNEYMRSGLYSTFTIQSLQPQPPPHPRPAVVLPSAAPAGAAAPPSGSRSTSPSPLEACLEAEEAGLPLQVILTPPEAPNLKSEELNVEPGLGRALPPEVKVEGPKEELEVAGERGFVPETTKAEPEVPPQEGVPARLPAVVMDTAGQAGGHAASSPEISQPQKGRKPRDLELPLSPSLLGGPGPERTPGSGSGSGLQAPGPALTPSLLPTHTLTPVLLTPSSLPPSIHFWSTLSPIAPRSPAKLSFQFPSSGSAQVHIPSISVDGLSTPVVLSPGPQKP
# In short: as §1
# GABPA = biological target: T3, GABPA (Homo sapiens, UniProt Q06546 1-454)
# T3 sequence: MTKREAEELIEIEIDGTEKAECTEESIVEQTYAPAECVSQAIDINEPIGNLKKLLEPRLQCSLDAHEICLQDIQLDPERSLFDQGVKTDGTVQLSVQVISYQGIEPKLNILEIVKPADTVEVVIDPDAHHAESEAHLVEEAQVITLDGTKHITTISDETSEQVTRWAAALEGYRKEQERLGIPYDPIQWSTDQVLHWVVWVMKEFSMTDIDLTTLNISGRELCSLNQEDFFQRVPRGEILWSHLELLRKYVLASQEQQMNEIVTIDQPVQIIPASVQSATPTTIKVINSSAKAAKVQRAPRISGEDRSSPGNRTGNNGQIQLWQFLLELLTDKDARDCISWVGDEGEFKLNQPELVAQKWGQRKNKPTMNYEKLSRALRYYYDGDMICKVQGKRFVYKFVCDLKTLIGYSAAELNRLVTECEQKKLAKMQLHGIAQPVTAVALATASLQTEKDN
# In short: as §1
# ETV2 = biological target: T4, ETV2 (Homo sapiens, UniProt O00321 1-342)
# T4 sequence: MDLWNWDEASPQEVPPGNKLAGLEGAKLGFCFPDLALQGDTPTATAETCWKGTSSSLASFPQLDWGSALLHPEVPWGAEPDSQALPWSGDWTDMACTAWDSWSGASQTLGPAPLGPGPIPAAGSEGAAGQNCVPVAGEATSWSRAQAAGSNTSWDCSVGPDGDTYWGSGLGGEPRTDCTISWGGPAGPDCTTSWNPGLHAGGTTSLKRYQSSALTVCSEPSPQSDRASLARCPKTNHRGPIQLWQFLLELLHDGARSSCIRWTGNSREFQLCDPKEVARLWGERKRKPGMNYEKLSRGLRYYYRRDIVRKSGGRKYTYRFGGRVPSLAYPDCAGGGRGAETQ
# In short: as §1
# ELF3 = biological target: T5, ELF3 (Homo sapiens, UniProt P78545 1-371)
# T5 sequence: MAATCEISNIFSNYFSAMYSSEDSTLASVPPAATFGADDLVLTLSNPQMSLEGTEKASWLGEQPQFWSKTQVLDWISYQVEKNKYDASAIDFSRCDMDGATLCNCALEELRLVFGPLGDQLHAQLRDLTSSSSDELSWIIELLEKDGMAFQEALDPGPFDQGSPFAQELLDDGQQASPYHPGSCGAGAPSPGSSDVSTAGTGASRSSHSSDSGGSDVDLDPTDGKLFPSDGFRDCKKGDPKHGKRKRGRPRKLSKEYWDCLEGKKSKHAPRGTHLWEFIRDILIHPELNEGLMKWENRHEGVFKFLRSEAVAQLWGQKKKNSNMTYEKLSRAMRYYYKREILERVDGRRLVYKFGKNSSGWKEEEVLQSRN
# In short: as §1
# ELK4 = biological target: T6, ELK4 (Homo sapiens, UniProt P28324-2 1-405)
# T6 sequence: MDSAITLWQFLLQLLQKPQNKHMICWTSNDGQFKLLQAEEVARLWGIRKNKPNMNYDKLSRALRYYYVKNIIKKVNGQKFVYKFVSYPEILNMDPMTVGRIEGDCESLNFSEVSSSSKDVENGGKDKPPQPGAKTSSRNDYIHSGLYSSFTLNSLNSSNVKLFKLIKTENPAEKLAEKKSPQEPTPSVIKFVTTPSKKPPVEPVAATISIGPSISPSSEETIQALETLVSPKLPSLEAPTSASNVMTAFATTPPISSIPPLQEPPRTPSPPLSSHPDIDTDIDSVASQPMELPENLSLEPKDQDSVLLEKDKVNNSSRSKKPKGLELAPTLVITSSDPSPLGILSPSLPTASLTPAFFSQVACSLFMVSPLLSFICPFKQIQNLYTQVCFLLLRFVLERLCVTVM
# In short: as §1
# ERF = biological target: T7, ERF (Homo sapiens, UniProt P50548 1-548)
# T7 sequence: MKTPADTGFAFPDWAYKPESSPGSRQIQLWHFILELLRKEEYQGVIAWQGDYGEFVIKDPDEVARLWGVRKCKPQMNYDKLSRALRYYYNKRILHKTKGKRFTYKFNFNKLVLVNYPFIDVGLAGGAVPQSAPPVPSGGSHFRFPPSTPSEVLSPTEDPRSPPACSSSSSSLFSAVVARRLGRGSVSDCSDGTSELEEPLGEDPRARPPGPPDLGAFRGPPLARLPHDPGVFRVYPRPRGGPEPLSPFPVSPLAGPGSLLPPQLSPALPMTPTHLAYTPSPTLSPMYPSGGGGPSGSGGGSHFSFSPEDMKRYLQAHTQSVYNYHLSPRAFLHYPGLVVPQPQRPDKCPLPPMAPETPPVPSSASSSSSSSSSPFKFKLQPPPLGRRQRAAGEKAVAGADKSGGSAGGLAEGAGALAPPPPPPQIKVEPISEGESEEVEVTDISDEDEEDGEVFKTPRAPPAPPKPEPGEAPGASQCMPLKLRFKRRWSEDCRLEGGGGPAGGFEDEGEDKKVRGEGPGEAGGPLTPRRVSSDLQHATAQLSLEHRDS
# In short: as §1
# ETV3L = biological target: T8, ETV3L (Homo sapiens, UniProt Q6ZN32 1-361)
# T8 sequence: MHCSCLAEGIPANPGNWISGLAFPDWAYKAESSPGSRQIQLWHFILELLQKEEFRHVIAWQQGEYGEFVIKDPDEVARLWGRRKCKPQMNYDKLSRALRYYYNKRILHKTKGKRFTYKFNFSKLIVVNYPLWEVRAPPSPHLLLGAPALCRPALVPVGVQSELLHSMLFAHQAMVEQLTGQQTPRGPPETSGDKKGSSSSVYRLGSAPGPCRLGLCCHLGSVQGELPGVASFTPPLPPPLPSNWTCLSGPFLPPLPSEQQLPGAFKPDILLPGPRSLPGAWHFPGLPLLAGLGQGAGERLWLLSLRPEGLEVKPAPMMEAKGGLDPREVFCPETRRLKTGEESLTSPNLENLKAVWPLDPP
# In short: as §1
# ETV7 = biological target: T9, ETV7 (Homo sapiens, UniProt Q9Y603 1-341)
# T9 sequence: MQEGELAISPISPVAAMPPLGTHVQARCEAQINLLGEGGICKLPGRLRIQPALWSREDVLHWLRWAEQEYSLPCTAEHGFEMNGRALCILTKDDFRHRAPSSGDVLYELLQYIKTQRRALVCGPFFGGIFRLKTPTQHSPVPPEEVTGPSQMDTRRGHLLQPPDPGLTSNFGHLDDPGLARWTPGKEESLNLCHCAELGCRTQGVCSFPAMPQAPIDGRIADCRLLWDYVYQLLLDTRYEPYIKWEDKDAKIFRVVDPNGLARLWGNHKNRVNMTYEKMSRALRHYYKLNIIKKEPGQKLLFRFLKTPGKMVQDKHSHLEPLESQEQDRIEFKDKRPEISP
# In short: as §1
# ELF1 = ELF1 (Homo sapiens, UniProt P32519 1-619)
# In short: as §1
# ELK3 = biological target: T10, ELK3 (Homo sapiens, UniProt P41970 1-407)
# T10 sequence: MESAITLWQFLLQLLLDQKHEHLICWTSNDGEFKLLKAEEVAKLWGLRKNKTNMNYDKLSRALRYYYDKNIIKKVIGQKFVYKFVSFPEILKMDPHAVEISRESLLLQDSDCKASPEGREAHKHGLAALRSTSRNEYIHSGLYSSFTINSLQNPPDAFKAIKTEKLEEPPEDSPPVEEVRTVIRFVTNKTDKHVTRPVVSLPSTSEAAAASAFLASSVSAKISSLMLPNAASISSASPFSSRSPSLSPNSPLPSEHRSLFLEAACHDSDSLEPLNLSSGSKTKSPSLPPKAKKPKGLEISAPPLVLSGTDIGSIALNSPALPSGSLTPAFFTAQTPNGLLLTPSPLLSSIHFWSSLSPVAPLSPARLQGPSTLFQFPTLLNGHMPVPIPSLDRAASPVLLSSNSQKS
# In short: as §1
# ETS2 = biological target: T11, ETS2 (Homo sapiens, UniProt P15036 1-469)
# T11 sequence: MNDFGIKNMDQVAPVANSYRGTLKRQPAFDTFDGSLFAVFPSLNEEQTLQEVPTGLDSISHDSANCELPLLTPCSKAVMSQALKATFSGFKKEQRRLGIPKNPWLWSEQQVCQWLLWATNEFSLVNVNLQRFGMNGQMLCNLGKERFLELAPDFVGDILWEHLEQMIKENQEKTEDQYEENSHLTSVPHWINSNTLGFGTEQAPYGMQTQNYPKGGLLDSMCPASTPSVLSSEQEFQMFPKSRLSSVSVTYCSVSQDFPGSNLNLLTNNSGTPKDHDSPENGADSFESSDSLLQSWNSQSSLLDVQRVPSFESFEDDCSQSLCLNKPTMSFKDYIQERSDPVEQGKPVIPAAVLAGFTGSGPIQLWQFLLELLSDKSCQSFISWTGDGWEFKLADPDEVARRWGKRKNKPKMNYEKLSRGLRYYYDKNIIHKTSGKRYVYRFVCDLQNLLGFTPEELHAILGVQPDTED
# In short: as §1
# Chain of ELF1 (P32519 whole entry): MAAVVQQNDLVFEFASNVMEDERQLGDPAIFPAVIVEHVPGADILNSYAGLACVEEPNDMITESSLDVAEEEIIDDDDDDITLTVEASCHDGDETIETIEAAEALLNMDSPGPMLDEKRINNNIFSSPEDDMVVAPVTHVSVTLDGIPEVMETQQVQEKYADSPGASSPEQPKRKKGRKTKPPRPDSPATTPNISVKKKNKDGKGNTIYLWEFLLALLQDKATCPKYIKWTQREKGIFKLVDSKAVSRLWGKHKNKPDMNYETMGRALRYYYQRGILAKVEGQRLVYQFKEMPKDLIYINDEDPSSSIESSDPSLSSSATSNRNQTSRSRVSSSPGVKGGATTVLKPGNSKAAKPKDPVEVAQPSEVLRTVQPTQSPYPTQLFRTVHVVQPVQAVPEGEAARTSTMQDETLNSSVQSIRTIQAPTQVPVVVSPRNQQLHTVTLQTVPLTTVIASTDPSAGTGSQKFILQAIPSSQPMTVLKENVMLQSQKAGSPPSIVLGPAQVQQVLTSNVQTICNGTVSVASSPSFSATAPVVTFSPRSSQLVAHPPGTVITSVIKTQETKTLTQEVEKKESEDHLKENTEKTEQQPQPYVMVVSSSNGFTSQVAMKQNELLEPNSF
Sequence,binding signal (FLI1),binding signal (ELK1),binding signal (GABPA),binding signal (ETV2),binding signal (ELF3),binding signal (ELK4),binding signal (ERF),binding signal (ETV3L),binding signal (ETV7),binding signal (ELF1),binding signal (ELK3),binding signal (ETS2)
GACCGC,"1.06 fold enrichment (6-mer frequency, TF over GST control)","1.01 fold enrichment (6-mer frequency, TF over GST control)","1.06 fold enrichment (6-mer frequency, TF over GST control)","1.03 fold enrichment (6-mer frequency, TF over GST control)","1.01 fold enrichment (6-mer frequency, TF over GST control)",–,–,–,–,–,–,–
CATTGA,"1.06 fold enrichment (6-mer frequency, TF over GST control)","1.05 fold enrichment (6-mer frequency, TF over GST control)","1 fold enrichment (6-mer frequency, TF over GST control)",–,–,"1.11 fold enrichment (6-mer frequency, TF over GST control)","1 fold enrichment (6-mer frequency, TF over GST control)","1.01 fold enrichment (6-mer frequency, TF over GST control)","1.01 fold enrichment (6-mer frequency, TF over GST control)",–,–,–
ACAAAG,"1.04 fold enrichment (6-mer frequency, TF over GST control)",–,"1.03 fold enrichment (6-mer frequency, TF over GST control)",–,–,–,"1.01 fold enrichment (6-mer frequency, TF over GST control)",–,"1.01 fold enrichment (6-mer frequency, TF over GST control)","1.02 fold enrichment (6-mer frequency, TF over GST control)","1.04 fold enrichment (6-mer frequency, TF over GST control)","1.01 fold enrichment (6-mer frequency, TF over GST control)"
